For 39 compounds, growth results are on record in PubChem BioAssay (NCI).

“And” between values parts separate entries of the source, which are not always exact repeats. Identical values can stand only once. This is part of a sample that, as a whole, favours compounds with a hit. Of some 83,000 tested, about 20% had one in any assay.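 Results are percent growth after 48 hours of single-concentration exposure. 100 means growth as in untreated cells, lower positive values show inhibition; negative values down to -100 show cell death.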 The source made the active and inactive calls. The calls were made as follows: active = growth percent below 10; inactive = the rest.

The assay concerns MDA-MB-468 breast. As to the kind of experiment: NCI-60 one-dose screen, 48 h (100 = growth as untreated, 0 = no growth, -100 = all killed). The conditions noted are these: 10 µM unless noted.
Regarding `C/C=C(/C)C(=O)OC1C=C(CO)C(=O)C(OC(=O)C(C)(O)C(C)Cl)C1C(C)C` (centres undefined), the growth was -51.9% (active).

As for `N#C/C(=C\c1ccc(-c2ccc(F)cc2)o1)C(=O)Nc1ncc(Cc2ccc(Cl)cc2Cl)s1`, the growth is -54.9% (active).

With `COc1ccc(/C=N/Nc2cc(=O)[nH]c3ccc(C)cc23)cc1`, the growth is 101% (inactive).

In the case of `c1c2c(cc3c1OCO3)Cc1cc3c(cc1Cc1cc4c(cc1C2)OCO4)OCO3`, the growth is 106% (inactive).

Regarding `CN(C)CCN1C(=O)c2c(c3c4ccccc4n4c3c3c2c2ccccc2n3C2CC(O)C(O)C4(C)O2)C1=O` (centres undefined), the growth was 12.8% (inactive).

Regarding `COc1ccc(/C=C2\Oc3cc(OCCN4CCC(Cc5ccccc5)CC4)ccc3C2=O)cc1OC`, the growth is 31% (inactive).

On to `CCN(CC)CCNc1ccc(N=Nc2cnc3ccccc3c2)c2ccccc12`, for which the growth is -64.5% (active).

As for `O=C(O)COc1ccccc1F`, the growth is 93.5% (inactive).

For the compound `O=S(=O)(O)CC(O)CN1CCN(CCO)CC1` (centres undefined), the growth was 105% (inactive).

As for `Cc1ccc(CC(=O)O)c(C)c1`, the growth is 112% (inactive).

Turning to `COc1ccccc1NC(=O)n1c(=O)cc(C)c2ccc(O)cc21`, the growth is 96.3% (inactive).

With `COc1cc(OC)c(/C=C/C(=O)c2c(N)cc(OC)cc2OC)c(OC)c1`, the growth was -17.1% (active).

In the case of `O=C(Nc1ccc(Cl)cc1)Nc1ccccc1CNc1nc(Nc2ccc(OCCN3CCCC3)cc2)ncc1Cl`, the growth was -57.4% (active).

For `NS(=O)(=O)c1cccc(Nc2nc(SCC(=O)c3ccc(Br)cc3)nc3ccccc23)c1`, the growth was 61.3% (inactive).

`O=C1N/C(=N\c2nnc(-c3ccc(O)cc3)s2)S/C1=C\c1ccccc1O`: the growth was 99.4% (inactive).

Regarding `COc1ccc(S(=O)(=O)NCCCNc2nccc(-n3cnc4ccccc43)n2)cc1`, the growth is 77.2% (inactive).

In the case of `Cn1cnc([N+](=O)[O-])c1Sc1ncnc2nc[nH]c12`, the growth is -4.47% (active) and 77.7% (inactive).

Turning to `Cc1cc(NS(=O)(=O)c2ccc(NC(=O)CSc3nc4ccccc4c(=O)n3-c3ccccc3)cc2)no1`, the growth is 91% (inactive).

In the case of `O=C(NC[C@H](O)CO)c1ccncc1Nc1ccc(I)cc1F`, the growth is 103% (inactive).

As for `C=C1C(=O)O[C@H]2[C@H]1CC/C(COC(=O)C(=O)c1c[nH]c3ccc(Cl)cc13)=C\CC[C@@]1(C)O[C@@H]21`, the growth is -67.3% (active).

As to `CCNC(=O)OCCc1c2ccccc2nc2ccccc12`, the growth is 108% (inactive).

Consider `COc1cc2ccc(C(C)=O)cc2cc1OC`, for which the growth is 106% (inactive).

Take `COc1cccc(OC(=O)c2ccccc2)c1OC(=O)c1ccccc1`: the growth is 39.4% (inactive).

As for `COc1cc(-c2nn(-c3ccccc3)cc2-c2ccnc(NCCNS(=O)(=O)c3ccc(Cl)cc3)n2)ccc1Cl`, the growth was 31.2% (inactive).

`CCc1n(Cc2ccc3ccccc3c2)cc[n+]1Cc1ccc2ccccc2c1`: the growth was -22.9% (active).

As for `NC(=O)N1N=C(c2ccc(Cl)cc2)CC1c1cn(-c2ccccc2)nc1-c1ccc(Cl)cc1` (centres undefined), the growth was 69.1% (inactive).

On to `CCN(CC)Cc1cc(Nc2ccnc3cc(Cl)ccc23)ccc1OC`, for which the growth was 93.6% (inactive).

Regarding `COc1cc(C2CC(=O)Nc3c2c(C)nn3-c2nc3ccccc3[nH]2)cc(OC)c1OC` (centres undefined), the growth is 96.9% (inactive).

Turning to `COc1ccc(C(c2cc(OC)c(OC)c(OC)c2)N2CCN(c3ccccc3)CC2)cc1` (centres undefined), the growth was 77.2% (inactive).

With `O=C1[C@H]2Cc3c([nH]c4ccccc34)[C@H](c3ccc(Cl)cc3)N2C(=O)CN1C1CCN(Cc2c(Cl)cccc2Cl)CC1`, the growth was 57.5% (inactive).

Take `CC(C)(C)c1cc(NC(=O)Nc2ccc(-c3cn4c5c(sc4n3)CCc3cn(CCCN4CCCCC4)cc3-5)cc2)no1`: the growth was -76% (active).

For `O=C1/C(=C/c2cccs2)CCC/C1=C\c1cccs1`, the growth is -45.5% (active).

Take `CCn1c(SCC(=O)Nc2cccc(C(=O)/C=C/c3ccccc3Cl)c2)nc2ccccc2c1=O`: the growth is 76.7% (inactive).

Consider `c1cc2[nH]ncc2cc1-c1nc2ccc3[nH]ncc3c2c2c1CCC2`, for which the growth was 3.92% (active).

As to `COc1c(CNC(=O)CCl)cc2[nH]c(C)cc2c1CNC(=O)CCl`, the growth was 53.4% (inactive).

For `O=C(CCCSc1nc(-c2ccccc2)cc(-c2ccccc2)n1)NO`, the growth was -38% (active).

In the case of `Nc1ccc(-c2ccc(N)c(Br)c2)cc1Br`, the growth was 19.8% (inactive).

In the case of `C[C@H](c1nc2ccc(C#N)cc2[nH]1)[C@H]1CC[C@H]2[C@@H]3CCC4=CC(=O)CC[C@]4(C)[C@H]3CC[C@]12C`, the growth was 15.6% (inactive).

In the case of `O=C(Oc1ccccc1)c1ccccc1Cl`, the growth was 102% (inactive).
